The text below walks through data of PubChem BioAssay (Tox21).

Structures are written as SMILES. Several values for one entry are separate records, joined by “and”; a condition that tells them apart may be missing. Equal entries are not always repeated. Records with an inconclusive call do not appear. Activity calls are given as the source filed them. Unless noted, the call rests on the fitted dose curve; in most records, active means well fitted curve in the direction sought with a large enough effect in the repeat runs; inconclusive means weak or mixed curves; inactive means no such curve, though single readings can be large; an effect the other way counts as inactive or inconclusive.

Test [1] is described as follows: Caspase-3/7 induction in HepG2 cells by small molecules, qHTS assay (AID 1346978). Further: nearly all actives have a fitted effect of over 15% in size. A digest of the protocol:
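Wild-type HepG2 cells, 2,000/well, settled 5 hr at 37 C and 5% CO2, then compound-treated for 17 hr; caspase-3/7 activity read by luminescent Caspase-Glo 3/7 after 30 min at room temperature.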

The nature of test [2]: Caspase-3/7 induction in CHO-K1 cells by small molecules, qHTS cell viability counter screen (AID 1346979). Further: nearly all actives have a fitted effect of over 35% in size. Further: potency means the concentration at half of the fitted maximal effect. A digest of the protocol: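 Multiplexed with Caspase-Glo 3/7 in CHO-K1 cells, this counter screen added CellTiter-Fluor after 16hr of compound exposure and recorded fluorescence 1hr later.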
The nature of test [3]: Caspase-3/7 induction in CHO-K1 cells by small molecules, qHTS assay (AID 1346980). Further: nearly all actives have a fitted effect of over 15% in size. A digest of the protocol:
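Wild-type CHO-K1 cells exposed to compounds for 17hr at 37 C, 5% CO2. Caspase-3/7 activity then measured by Caspase-Glo 3/7 luminescence after 30min at room temperature.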

For test [4], the target named is Nuclear receptor subfamily 1 group I member 2 (Homo sapiens) (UniProt O75469). In words: Human pregnane X receptor (PXR) small molecule agonists, qHTS assay (AID 1346982). Further: nearly all actives have a fitted effect of over 35% in size. Further: potency means the concentration at half of the fitted maximal effect. A digest of the protocol:
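We seeded PXR-Luc HepG2 cells in assay medium containing 5% charcoal-stripped FBS, added compounds 5 hr later, incubated 24 hr, and read luminescence with ONE-Glo reagent.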

The target in test [5] is Acetylcholinesterase (Homo sapiens) (UniProt P22303). Put plainly: Acetylcholinesterase (AChE) small molecule antagonists: colormetric cell-based qHTS assay (AID 1347395; calls by dose curve; further: nearly all actives have a fitted effect of over 30% in size). In short, it runs like this:
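In this cell-based qHTS, attached SH-SY5Y cells were treated with test chemicals for 30 min, after which acetylthiocholine hydrolysis was followed by DTNB colour development over 90 min at 37 C.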

For test [6] the target is unchanged. In words: Acetylcholinesterase (AChE) small molecule antagonists: enzyme-based qHTS assay (AID 1347397; calls by dose curve; further: nearly all actives have a fitted effect of over 55% in size). Particulars: Potency: AChE enzyme activity inhibition; outcome: AChE enzyme activity inhibition. In short, it runs like this:
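Recombinant human AChE (50 mU/mL) preincubated with compound 30 min at room temperature; acetylthiocholine plus DTNB then added, and thiocholine formation read colorimetrically after 10 min at room temperature. DMSO served as vehicle control.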

The target is the same in test [7]. Put plainly: Acetylcholinesterase (AChE) small molecule antagonists: fluorescence cell-based qHTS assay (AID 1347398; calls by dose curve; further: nearly all actives have a fitted effect of over 50% in size). To be noted: Potency: AChE activity; outcome: AChE activity. A digest of the protocol:
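SH-SY5Y cells (2000/well), attached overnight, incubated with compound 30 min at 37 C. Acetylthiocholine plus Thiolite Green then added for 40 min at room temperature. Thiocholine fluorescence (Ex/Em 490/520 nm) reports cellular AChE activity.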

Test [8] has the same target. Put plainly: Acetylcholinesterase (AChE) small molecule antagonists: enzyme-based qHTS assay with human liver microsomes (AID 1347399; calls by dose curve; further: nearly all actives have a fitted effect of over 60% in size). Particulars: Potency: qHTS inhibition; outcome: qHTS inhibition. A digest of the protocol: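 Recombinant human AChE (50 mU/mL in the enzyme mix) and human liver microsomes (0.25 mg/mL final) were preincubated with compound and NADPH (0.25 mg/mL final) for 30 min at 37 C. Acetylthiocholine/DTNB was then added; thiocholine was read colorimetrically after 10 min at room temperature.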

For test [9], the target named is Cytochrome P450 2C19 (Homo sapiens) (UniProt P33261). In words: Cytochrome P450 Family 2 Subfamily C Member 19 (CYP2C19) small molecule antagonists: luciferase reporter qHTS assay (AID 1671197). Further: nearly all actives have a fitted effect of over 65% in size. Further: potency means the concentration at half of the fitted maximal effect. In short, it runs like this: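 CYP2C19 P450-Glo, 1536-well qHTS. Cpd + enzyme/proluciferin substrate 10 min RT; + NADPH regen, 37C 1 h; stop with luciferin detection reagent, 20 min RT, luminescence (RLU). Pos ctrl ketoconazole.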
Chain of Cytochrome P450 2C19 (Homo sapiens) (P33261 whole entry, looked up): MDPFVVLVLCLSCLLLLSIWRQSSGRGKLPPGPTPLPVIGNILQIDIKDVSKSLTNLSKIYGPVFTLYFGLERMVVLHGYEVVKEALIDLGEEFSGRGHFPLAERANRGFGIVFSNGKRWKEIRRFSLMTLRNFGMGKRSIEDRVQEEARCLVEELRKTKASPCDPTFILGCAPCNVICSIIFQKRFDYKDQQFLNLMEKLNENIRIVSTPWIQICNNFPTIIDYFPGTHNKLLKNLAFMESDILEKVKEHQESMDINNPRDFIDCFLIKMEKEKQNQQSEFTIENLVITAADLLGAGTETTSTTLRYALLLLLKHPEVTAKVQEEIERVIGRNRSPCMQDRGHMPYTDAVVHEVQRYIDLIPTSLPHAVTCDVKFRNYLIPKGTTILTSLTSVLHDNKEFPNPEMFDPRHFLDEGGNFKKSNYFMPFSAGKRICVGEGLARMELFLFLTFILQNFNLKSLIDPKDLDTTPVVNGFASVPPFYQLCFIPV

The target in test [10] is Cytochrome P450 2C9 (Homo sapiens) (UniProt P11712). In words: Cytochrome P450 Family 2 Subfamily C Member 9 (CYP2C9) small molecule antagonists: luciferase reporter qHTS assay (AID 1671198). Further: nearly all actives have a fitted effect of over 50% in size. Further: potency means the concentration at half of the fitted maximal effect. A digest of the protocol:
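P450-Glo proluciferin substrate with CYP2C9 enzyme; 10 min RT preincubation, then NADPH regeneration 1 h at 37C; luciferin detection reagent 20 min RT, luminescence in relative luminescence units.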

Test [11] deals with Cytochrome P450 1A2 (Homo sapiens) (UniProt P05177). Put plainly: Cytochrome P450 Family 1 Subfamily A Member 2 (CYP1A2) small molecule antagonists: luciferase reporter qHTS assay (AID 1671199). Further: nearly all actives have a fitted effect of over 50% in size. Further: potency means the concentration at half of the fitted maximal effect. In short, it runs like this: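 CYP1A2 turnover of a luminogenic substrate was quantified after 1 h with NADPH regeneration at room temperature. Furafylline served as positive control.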
Chain of Cytochrome P450 1A2 (Homo sapiens) (P05177 whole entry, looked up): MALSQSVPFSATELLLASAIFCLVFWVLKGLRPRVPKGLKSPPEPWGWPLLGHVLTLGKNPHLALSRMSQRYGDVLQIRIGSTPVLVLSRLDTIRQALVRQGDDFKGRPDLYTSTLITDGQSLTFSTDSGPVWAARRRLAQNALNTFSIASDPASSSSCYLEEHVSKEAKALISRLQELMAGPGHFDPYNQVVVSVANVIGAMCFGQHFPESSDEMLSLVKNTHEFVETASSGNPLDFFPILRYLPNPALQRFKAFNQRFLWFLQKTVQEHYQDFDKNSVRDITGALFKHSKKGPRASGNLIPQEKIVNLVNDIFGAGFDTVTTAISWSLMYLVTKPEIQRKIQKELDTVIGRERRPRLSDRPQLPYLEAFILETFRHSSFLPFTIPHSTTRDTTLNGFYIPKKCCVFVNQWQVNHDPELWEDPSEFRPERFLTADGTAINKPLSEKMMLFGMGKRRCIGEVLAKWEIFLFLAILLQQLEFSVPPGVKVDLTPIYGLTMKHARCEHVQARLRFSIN

The target of test [12] is Voltage-gated inwardly rectifying potassium channel KCNH2 (Homo sapiens) (UniProt Q12809). In words: Human Ether-a-go-go-Related Gene (hERG) channel small molecule antagonists: fluorescence cell-based qHTS assay (AID 1671200).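 Further: hERG-expressing U2OS cells given a thallium stimulus after FluxOR II dye loading; series mostly up to about 77 µM; nearly all actives have a fitted effect of over 50% in size.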 A digest of the protocol:
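Cell line hERG-U2OS; dye FluxOR II, 1 h RT dark; Tl+ stimulus; ex 480/em 540 nm, read each second for 2 min.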

Test [13] can be described thus: Human pregnane X receptor (PXR) small molecule agonists, qHTS cell viability counter screen (AID 1346977). Further: nearly all actives have a fitted effect of over 50% in size. A digest of the protocol: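 After a 5hr pre-incubation, PXR-Luc HepG2 cells received compounds plus positive control in DMSO and were kept 24hr at 37C. Cell viability was quantified by fluorescence from CellTiter-Fluor added for the final hour.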
A short description of test [14]: Caspase-3/7 induction in HepG2 cells by small molecules, qHTS cell viability counter screen (AID 1346981). Further: nearly all actives have a fitted effect of over 30% in size. Further: potency means the concentration at half of the fitted maximal effect. A digest of the protocol: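 Multiplexed with the caspase-3/7 assay: HepG2 cells, 16 hr compound treatment, CellTiter-Fluor viability detection by fluorescence.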
The target in test [15] is Cytochrome P450 3A4 (Homo sapiens) (UniProt P08684). In words: Cytochrome P450 Family 3 Subfamily A Member 4 (CYP3A4) small molecule antagonists: luciferase reporter qHTS assay (AID 1671201). A digest of the protocol: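 Room-temperature assay throughout: 10 min compound–enzyme/substrate preincubation, 1 h reaction after NADPH regeneration solution, 20 min detection. Luciferin formed from proluciferin substrate is quantified by luminescence.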
Chain of Cytochrome P450 3A4 (Homo sapiens) (P08684 whole entry, looked up): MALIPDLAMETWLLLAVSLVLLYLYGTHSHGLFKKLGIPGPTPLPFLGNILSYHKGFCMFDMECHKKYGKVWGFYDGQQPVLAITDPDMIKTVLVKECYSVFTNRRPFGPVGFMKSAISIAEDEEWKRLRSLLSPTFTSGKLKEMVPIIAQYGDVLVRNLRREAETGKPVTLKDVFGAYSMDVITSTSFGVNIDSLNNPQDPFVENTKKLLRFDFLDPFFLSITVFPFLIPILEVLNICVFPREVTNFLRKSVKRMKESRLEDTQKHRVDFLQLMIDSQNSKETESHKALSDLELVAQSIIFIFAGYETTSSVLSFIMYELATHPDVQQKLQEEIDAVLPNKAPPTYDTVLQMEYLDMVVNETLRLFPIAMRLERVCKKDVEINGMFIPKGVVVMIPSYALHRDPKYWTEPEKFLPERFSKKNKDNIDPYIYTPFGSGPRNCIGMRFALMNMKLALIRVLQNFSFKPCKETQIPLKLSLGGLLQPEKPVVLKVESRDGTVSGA

Test [16] concerns the target Cytochrome P450 2D6 (Homo sapiens) (UniProt P10635). In words: Cytochrome P450 Family 2 Subfamily D Member 6 (CYP2D6) small molecule antagonists: luciferase reporter qHTS assay (AID 1671196). Further: nearly all actives have a fitted effect of over 50% in size. Further: potency means the concentration at half of the fitted maximal effect. A digest of the protocol: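 Luminescence (RLU), read 20 min after detection reagent, indicated CYP2D6 conversion of proluciferin to luciferin during a 1 h NADPH-dependent reaction at room temperature.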

Chain of Cytochrome P450 2D6 (Homo sapiens) (P10635 whole entry, looked up): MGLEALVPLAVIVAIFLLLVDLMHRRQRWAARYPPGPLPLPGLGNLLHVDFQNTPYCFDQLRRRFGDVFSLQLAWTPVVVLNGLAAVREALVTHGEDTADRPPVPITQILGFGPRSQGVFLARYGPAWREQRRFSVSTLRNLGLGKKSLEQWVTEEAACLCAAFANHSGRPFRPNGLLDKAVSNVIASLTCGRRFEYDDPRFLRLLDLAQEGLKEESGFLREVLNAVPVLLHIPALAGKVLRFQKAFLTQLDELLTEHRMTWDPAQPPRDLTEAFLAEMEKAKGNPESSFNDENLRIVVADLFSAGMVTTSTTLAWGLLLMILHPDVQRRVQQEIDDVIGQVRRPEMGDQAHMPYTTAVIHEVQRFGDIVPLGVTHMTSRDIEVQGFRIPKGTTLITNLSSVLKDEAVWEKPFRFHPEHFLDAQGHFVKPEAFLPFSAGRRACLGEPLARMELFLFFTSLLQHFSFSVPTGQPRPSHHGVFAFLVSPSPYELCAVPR
Chain of Cytochrome P450 2C9 (Homo sapiens) (P11712 whole entry, looked up): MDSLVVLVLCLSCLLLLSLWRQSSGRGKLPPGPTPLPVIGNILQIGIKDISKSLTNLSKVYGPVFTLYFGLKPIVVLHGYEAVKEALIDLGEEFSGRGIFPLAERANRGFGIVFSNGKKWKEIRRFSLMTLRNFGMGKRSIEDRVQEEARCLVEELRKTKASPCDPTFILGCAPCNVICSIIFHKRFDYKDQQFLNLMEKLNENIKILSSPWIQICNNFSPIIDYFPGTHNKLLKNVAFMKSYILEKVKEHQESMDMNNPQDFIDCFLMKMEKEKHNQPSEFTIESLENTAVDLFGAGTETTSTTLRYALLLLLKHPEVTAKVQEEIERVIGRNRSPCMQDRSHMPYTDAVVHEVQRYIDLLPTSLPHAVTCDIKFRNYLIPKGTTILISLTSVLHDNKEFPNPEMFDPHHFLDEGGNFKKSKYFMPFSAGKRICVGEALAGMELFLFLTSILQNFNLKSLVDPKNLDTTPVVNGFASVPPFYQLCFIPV
Chain of Nuclear receptor subfamily 1 group I member 2 (Homo sapiens) (O75469 whole entry, looked up): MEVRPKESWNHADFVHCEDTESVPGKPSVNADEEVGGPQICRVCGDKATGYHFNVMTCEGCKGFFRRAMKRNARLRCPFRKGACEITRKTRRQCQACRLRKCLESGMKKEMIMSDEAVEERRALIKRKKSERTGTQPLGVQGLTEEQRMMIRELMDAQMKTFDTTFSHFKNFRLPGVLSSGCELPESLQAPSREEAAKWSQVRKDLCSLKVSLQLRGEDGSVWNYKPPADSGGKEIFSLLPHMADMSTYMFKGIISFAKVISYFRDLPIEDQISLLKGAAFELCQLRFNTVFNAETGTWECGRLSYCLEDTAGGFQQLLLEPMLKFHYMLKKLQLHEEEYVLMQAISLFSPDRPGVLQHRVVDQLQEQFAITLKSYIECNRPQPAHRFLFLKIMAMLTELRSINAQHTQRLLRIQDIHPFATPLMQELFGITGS
Chain of Acetylcholinesterase (Homo sapiens) (P22303 whole entry, looked up): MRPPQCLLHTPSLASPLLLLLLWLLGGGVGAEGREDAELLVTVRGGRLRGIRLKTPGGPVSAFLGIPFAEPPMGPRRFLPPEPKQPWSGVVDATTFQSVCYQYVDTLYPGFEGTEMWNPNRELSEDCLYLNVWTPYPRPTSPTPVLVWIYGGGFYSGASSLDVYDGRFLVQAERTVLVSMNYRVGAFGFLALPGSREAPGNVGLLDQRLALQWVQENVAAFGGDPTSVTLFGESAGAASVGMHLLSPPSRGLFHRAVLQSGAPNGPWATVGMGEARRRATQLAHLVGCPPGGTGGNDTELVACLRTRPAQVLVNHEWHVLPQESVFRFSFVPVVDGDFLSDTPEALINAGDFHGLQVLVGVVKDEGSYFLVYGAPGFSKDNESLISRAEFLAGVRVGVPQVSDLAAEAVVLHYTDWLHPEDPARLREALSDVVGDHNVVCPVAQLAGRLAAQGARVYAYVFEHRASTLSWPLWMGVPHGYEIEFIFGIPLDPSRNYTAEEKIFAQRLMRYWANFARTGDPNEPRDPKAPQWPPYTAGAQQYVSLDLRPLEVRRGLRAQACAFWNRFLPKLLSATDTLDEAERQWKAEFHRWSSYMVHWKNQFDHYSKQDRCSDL
Chain of Voltage-gated inwardly rectifying potassium channel KCNH2 (Homo sapiens) (Q12809 whole entry, looked up): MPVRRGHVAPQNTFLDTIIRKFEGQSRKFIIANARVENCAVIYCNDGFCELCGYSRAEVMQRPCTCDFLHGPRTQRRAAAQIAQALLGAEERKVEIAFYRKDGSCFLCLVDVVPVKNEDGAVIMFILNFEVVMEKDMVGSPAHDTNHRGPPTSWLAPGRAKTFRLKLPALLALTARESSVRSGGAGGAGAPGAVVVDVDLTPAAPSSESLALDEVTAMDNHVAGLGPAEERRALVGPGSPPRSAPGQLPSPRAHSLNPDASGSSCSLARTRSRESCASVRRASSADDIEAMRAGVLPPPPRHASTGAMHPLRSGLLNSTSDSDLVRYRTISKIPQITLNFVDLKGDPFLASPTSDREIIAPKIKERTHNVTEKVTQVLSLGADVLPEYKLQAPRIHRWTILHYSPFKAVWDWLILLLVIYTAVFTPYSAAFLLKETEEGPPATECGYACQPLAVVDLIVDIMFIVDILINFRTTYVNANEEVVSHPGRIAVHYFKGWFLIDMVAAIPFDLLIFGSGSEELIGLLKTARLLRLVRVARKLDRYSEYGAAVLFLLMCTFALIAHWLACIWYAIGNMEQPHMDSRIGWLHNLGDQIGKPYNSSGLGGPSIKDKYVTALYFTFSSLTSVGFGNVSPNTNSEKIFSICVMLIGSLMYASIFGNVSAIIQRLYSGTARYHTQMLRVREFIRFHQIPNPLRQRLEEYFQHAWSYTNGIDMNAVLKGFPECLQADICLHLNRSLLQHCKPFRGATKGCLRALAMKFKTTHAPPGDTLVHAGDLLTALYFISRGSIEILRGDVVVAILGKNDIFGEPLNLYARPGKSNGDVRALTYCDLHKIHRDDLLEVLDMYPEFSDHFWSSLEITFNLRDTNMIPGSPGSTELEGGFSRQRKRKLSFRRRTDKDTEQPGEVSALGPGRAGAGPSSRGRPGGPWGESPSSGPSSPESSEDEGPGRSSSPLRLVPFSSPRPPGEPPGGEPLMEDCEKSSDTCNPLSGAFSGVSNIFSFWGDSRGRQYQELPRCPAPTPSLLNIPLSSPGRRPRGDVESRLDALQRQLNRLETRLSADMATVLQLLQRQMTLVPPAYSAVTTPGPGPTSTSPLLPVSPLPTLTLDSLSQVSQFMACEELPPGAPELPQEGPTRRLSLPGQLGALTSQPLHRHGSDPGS

`CCOC(C(=O)OCCN(C)C)(c1ccccc1)c1ccccc1`: the Potency entry in test [1], in test [2], in test [3], in [5], in [6] and in test [7] was “inactive” each time. Also, the Potency entry in test [8], in [11] and in test [12] was “inactive” throughout. Also, the values for the Potency in test [4], in test [9] and in test [10] were 13.3 µM (active), 8.71 µM (active) and 11 µM (active), respectively.

Consider `OCCSSCCO`, for which the Potency result in test [13], in test [3], in test [14], in test [4], in test [5] and in [6] was “inactive” each time. The Potency entry in test [7], in test [8], in [12] and in test [15] was “inactive” in each case. The Potency in [9] was 56.4 µM (active).

As for `COc1cc(C[C@@H](C)N)c(OC)cc1Br`, the Potency entry in [2], in [3], in [4], in [5], in [6] and in test [7] was “inactive” throughout. Moreover, the Potency entry in [8], in [9], in test [10], in test [12] and in test [15] was “inactive” each time. The Potency in test [16] is 11.6 µM (active); in test [11], 36.5 µM (active).

With `CN(C1CCCCC1)C1CCCCC1`, the Potency result in [13], in test [2], in test [3], in test [14], in test [4] and in [6] was “inactive” throughout. The Potency result in [7], in test [8], in test [9], in [11], in [12] and in test [15] was “inactive” in each case. Besides, the Potency in test [16] is 3.17 µM (active).

Consider `CCCC(C)(COC(N)=O)COC(=O)NC(C)C` (stereo unspecified), for which the Potency result in test [13], in test [2], in test [3], in test [14], in [4] and in test [5] was “inactive” throughout. Further, the Potency result in test [6], in test [7], in test [8], in [10], in test [11] and in [12] was “inactive” throughout. Besides, in test [15], the Potency entry is “inactive”. Moreover, the Potency in [9] is 20 µM (active) and 8.71 µM (active).

Consider `CCCCCCCCCCCCCCCl`, for which the Potency result in test [13], in test [2], in test [3], in [14], in test [5] and in [6] was “inactive” throughout. In addition, the Potency entry in test [8], in [16], in test [9], in [10], in [12] and in [15] was “inactive” each time. Also, in [4], the Potency was 61.4 µM (active).

As for `COc1ccc2c(c1OC)C(=O)O[C@H]2[C@@H]1c2cc3c(cc2CCN1C)OCO3`, the Potency in test [2] is 11.9 µM (active); in [9], 3.89 µM (active); in test [10], 5.49 µM (active). Moreover, the Potency entry in test [3], in test [6], in test [7], in test [8] and in [11] was “inactive” in each case.

As to `COC(=O)C1(O)c2ccccc2-c2ccccc21`, the Potency result in test [13], in test [2], in test [3], in test [14], in test [5] and in test [6] was “inactive” in each case. Also, the Potency result in test [7], in test [8] and in [16] was “inactive” in each case. Moreover, the Potency is 79.6 µM (active) in test [9] and 25.2 µM (active) in test [11].

In the case of `ClCc1ccccc1Cl`, the Potency result in test [13], in [2], in test [3], in test [4], in test [5] and in test [6] was “inactive” each time. Moreover, the Potency entry in test [7], in test [8], in test [16], in test [9], in test [10] and in test [12] was “inactive” each time. Also, the Potency result in test [15] is “inactive”.

In the case of `Cc1nc2ccccc2c(=O)n1-c1ccccc1Cl`, the Potency was 26.7 µM (active) in [2]; 26.7 µM (active) in test [14]; 21.2 µM (active) in test [4]; 2.77 µM (active) in [9]; 39.1 µM (active) in test [10]. Further, the Potency result in test [3], in test [5], in test [6], in test [7], in test [8] and in test [11] was “inactive” each time. The Potency result in [12] and in test [15] was “inactive” each time.
